Assay results reported in PubChem BioAssay AID1259399 (Fisher Drug Discovery Resource Center, 2018).
The campaign covered roughly 160,000 compounds. About 240 (0.15%) were called active. For the sample, actives were picked, then their nearest neighbours and some compounds at random. Unmarked numbers belong to inactive results. No stated cut-off is given here; in the data, active means inhibition above about 40%; inactive means the rest.

What follows are compounds tested against Cyclic GMP-AMP synthase (Mus musculus) (UniProt Q8C6L5) (assay: cyclic GMP-AMP synthase inhibitors, mouse, primary biochemical chemiluminescence (AID 1259399;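 further: 0% = negative control wells and 100% = reference inhibitor with no enzyme activity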)). Settings: recombinant cGAS, Kinase-Glo ATP depletion luminescence; at 12.5 µM; active compounds read high.
Sequence of Cyclic GMP-AMP synthase (Mus musculus) (Q8C6L5 whole entry, looked up): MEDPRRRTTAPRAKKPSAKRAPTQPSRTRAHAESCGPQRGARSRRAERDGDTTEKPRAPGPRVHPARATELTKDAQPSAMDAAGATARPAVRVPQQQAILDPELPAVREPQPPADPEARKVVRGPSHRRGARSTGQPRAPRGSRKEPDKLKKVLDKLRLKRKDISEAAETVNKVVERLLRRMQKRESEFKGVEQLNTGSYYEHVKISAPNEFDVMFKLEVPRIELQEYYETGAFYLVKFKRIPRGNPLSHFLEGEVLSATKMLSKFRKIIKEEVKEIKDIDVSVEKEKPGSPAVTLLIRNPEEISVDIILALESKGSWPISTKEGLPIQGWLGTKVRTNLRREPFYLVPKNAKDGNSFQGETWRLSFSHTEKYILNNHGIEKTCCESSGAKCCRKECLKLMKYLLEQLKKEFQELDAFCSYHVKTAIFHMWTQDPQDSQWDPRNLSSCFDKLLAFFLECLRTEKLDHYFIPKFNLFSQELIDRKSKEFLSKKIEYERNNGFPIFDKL

| Compound | inhibition |
| --- | --- |
| Cc1cc(OC(=O)c2ccc(OC(C)C)cc2)c([N+](=O)[O-])c(=O)[nH]1 | -0.422% |
| O=C(O)CN1C(=O)/C(=C\c2ccc(F)c(Br)c2)SC1=S | 49.9% (active) |
| CCOC(=O)C1(Cc2ccc(OC)cc2)CCN(C(=O)C2CCCC2)CC1 | -2.47% |
| COc1ccc2[nH]c3c(c2c1)CCN(C(=O)COCc1ccccc1)C3COCc1ccccc1 (configuration not stated) | -10.3% |
| COc1cc(/C=C2/C(=O)N(c3ccc(Cl)c(Cl)c3)N=C2C)ccc1O | 27.3% |
| N#CC1C(=N)SC(=N)C(C#N)C1c1ccco1 (configuration not stated) | 36.2% |
| CC(=O)Nc1ccc(Nc2cc(N3CCCCC3)c3nonc3c2[N+](=O)[O-])cc1 | -7.72% |
| O=C(N1CC[C@@H](O)C1)C1(c2cccc(Br)c2)CC1 | -0.654% |
| O=c1c(O)c(Br)ccc2c(Br)c(O)c(O)c(O)c12 | 71.1% (active) |
| COc1cc(C=C2N=C(C(C)(C)C)OC2=O)ccc1OC(F)F | 1.97% |
| O=C(Nc1cccc(-c2cccc(-c3ccc(F)cc3)n2)c1)c1c(F)c(F)c(F)c(F)c1F | -6.45% |
| O=C(NC(c1ccccc1)c1ccc(Cl)cc1)C1CC1(c1ccccc1)c1ccccc1 (configuration not stated) | -5.82% |
| C[N+](C)(CCCCCC[N+](C)(C)CCCN1C(=O)c2cccc3cccc(c23)C1=O)CCCN1C(=O)c2cccc3cccc(c23)C1=O | 75.6% (active) |
| CCN1C(=O)N(C2Cc3ccccc3C2)C(=O)C12CCN(Cc1cccc3ncccc13)CC2 | -16.7% |
| COc1ccccc1C(=O)N1CCN(c2cccc(Cl)c2C)C(=O)C1C (configuration not stated) | 51.1% (active) |
| CCCS(=O)(=O)N1CCCC(C(=O)NC(C)CC)C1 (configuration not stated) | -2.19% |
| CN(C)CCNc1cc(C(C)(C)C)nc2c(-c3ccc(Cl)cc3)cnn12 | -0.291% |
| COc1ccccc1C(=O)N1CCN(CC(OCc2c(F)cccc2F)c2ccc(Cl)cc2)CC1 (configuration not stated) | -2.63% |
| CCCC(=O)Nc1ccc(NC(=O)c2cc(C(C)C)[nH]n2)cc1OC | -8.07% |
| CC(C)(C)c1cc(=O)n2[nH]cc(-c3ccccc3Cl)c2n1 | -1.72% |
| Cc1cnc(C(=O)N2CC(c3ccncc3)C2)cn1 | -13.8% |
| O=C1NC2(CCN(C(=O)COc3ccccc3)CC2)Nc2ccc(Cl)c(Cl)c21 | -6.89% |
| CC1CCCC(NC(=O)c2cc(S(=O)(=O)N3CCCC3)c[nH]2)C1C (configuration not stated) | -4.23% |
| Cc1ccc(C)c(N2CCN(C(=O)c3cccc(F)c3)C(C)C2=O)c1 (configuration not stated) | -1.42% |

| Compound | inhibition |
| --- | --- |
| O=C(Cc1ccccc1)N1CC(=O)N(Cc2ccco2)CC(O)C1 (configuration not stated) | -3.15% |
| COc1ccc(N2C(=O)c3cccc4cccc(c34)C2=O)cc1OC | -7.45% |
| OC(COCc1ccccc1)CN(Cc1ccc(F)cc1)CC1CC(c2ccc3c(c2)OCO3)=NO1 (configuration not stated) | -4.2% |
| CC12OC3(CCCCC3)C(C)(OC13CCCCC3)O2 | -2% |
| CCn1c(=O)c(C(=O)NCC2CCCO2)nn(-c2ccccc2F)c1=O (configuration not stated) | -8.2% |
| O=C(c1ccc(F)cc1F)N1CCC(c2nc(-c3ccc4c(c3)OCO4)no2)CC1 | -1.48% |
| CN(C)CCNC(=O)c1nn(-c2cccc(C(F)(F)F)c2)c(=O)n(Cc2ccccc2F)c1=O | 1.41% |
| CC(Oc1ccccc1C(N)=O)c1ccccc1Cl (configuration not stated) | -1.52% |
| O=C(N1CCC(n2cnc3ccccc32)CC1)C1(c2ccccc2)CC1 | -5.7% |
| CC(C)(C)c1cc2nc(C(=O)NCCc3ccccn3)cc(-c3ccccc3F)n2n1 | -5% |
| CC(C)N(CC(=O)N(Cc1ccc(F)cc1)Cc1ccco1)C(=O)c1ccc(-c2ccccc2)cc1 | -5.81% |
| COCCN(CCOC)Cc1cc(=O)oc2cc(-c3ccccc3)c(O)cc12 | 2.45% |
| COCCCN1COc2ccc3c(=O)c(Oc4ccc(OC)cc4)coc3c2C1 | -1.41% |
| O=C(Nc1ccc2c(c1)OCO2)c1cc2nc(-c3ccc(F)cc3)cc(C(F)(F)F)n2n1 | -6.41% |
| CCc1ccc(NC(=O)CSc2nccn3nc(-c4ccc(C)cc4)cc23)cc1 | -6.93% |
| CC(C)CN(Cc1ccc(OS(=O)(=O)c2ccc(F)cc2)cc1)S(=O)(=O)c1ccc(Cl)cc1 | -3.83% |
| O=c1n(Cc2noc(-c3ccoc3)n2)nnn1-c1cccs1 | -17.5% |
| CCCC1(C2CCN(C(=O)[C@H]3C[C@@H]4C=C[C@H]3C4)CC2)NC(=O)N(CCc2cccs2)C1=O (some centres not stated) | -8.91% |
| CCOCCCn1c(SCc2cc(F)ccc2C)nc2cc(S(=O)(=O)N3CCCC(C)C3)ccc21 (configuration not stated) | -6.92% |
| COc1ncccc1-c1cc2c(cn1)nc(NCc1cccc(C)c1)n2C | -6.3% |
| COc1ccc(-c2cc(NC(=O)c3cc(F)cc(C(F)(F)F)c3)n(-c3ccc(C)cc3)n2)cc1 | -4.28% |
| CCCCn1nnnc1CSc1nc(C)c(C)c(C)c1C#N | 0.584% |
| NCCOCc1ccc(-c2ccc(F)c(CO)c2)cc1 | -21.2% |
